LASV entry inh: blocks Lassa virus binding or cell entry; Lassa virus pseudotyped entry inhibition, cell-based qHTS; actives 4.1% (n = 18,000); AID 720533; Potency, µM (highest dose often 49.2 µM), most hits filed as inhibitors
MARV entry inh: inhibitors of Marburg virus binding or entry into cells; Marburg virus pseudotype entry/binding inhibition, cell-based; Potency, µM (highest dose often 49.2 µM), actives largely listed as inhibitors; actives 6.5% (n = 18,000); AID 720532
Hits are given with their value; - = inactive; ? = inconclusive; . = no result shown; ! = not active in a repeat; [ ] = another dose, or the depositor's remark. Hits are enriched below; roughly 7.1% of the tested compounds scored in any of these assays. Calls come from the whole dose curve; tested in HEK293 cells.

SMILES | LASV entry inh | MARV entry inh
COC(=O)C1=C(C)NC(C)=C(C(=O)OCCN2CCN(C(c3ccccc3)c3ccccc3)CC2)C1c1cccc([N+](=O)[O-])c1 (centres undefined) | 22µM | 13µM
CC1=CC(=O)c2c(O)cccc2C1=O | 3.2µM | 4µM
NCCC(=O)[N-][C@@H](Cc1cnc[nH]1)C(=O)O.[Zn] | - | -
CC(=O)[C@]12[C@H](c3ccccc3)[C@@H]3CCN(C(=O)N[C@H]1c1ccccc1)[C@@]32C | -[8.59 µM] | -[8.59 µM]
CC(=O)CCC(=O)N1CCC(n2c(C3CCCO3)nc3cc(C(F)(F)F)ccc32)CC1 (centres undefined) | - | -
C=CCN1C(=O)[C@@]2(CC(C)=CC[C@@H](C)O2)c2ccccc21 | -[8.59 µM] | -[8.59 µM]
Cc1cccc(Nc2ncc(-c3ccccc3)o2)c1 | . | -
CCCCCCN1C[C@H](n2cc(C3CC3)nn2)[C@@H](O)C[C@H]1c1ccc(C)cc1 | - | -
C[C@H]1[C@H](c2ccccc2)Oc2cc(Br)ccc2S(=O)(=O)N1Cc1cccc(Cl)c1 | - | -
C=CCN(C)CCCCCCOc1ccc(C(=O)c2ccc(Br)cc2)c(F)c1 | ? | 4µM
Cc1onc(-c2c(F)cccc2Cl)c1C(=O)N[C@@H]1C(=O)N2[C@@H]1SC(C)(C)[C@@H]2C(=O)O | - | -
COc1ccc(-c2nc3c(c4c2C[C@H](c2ccccc2)OC4)CN(C(=O)N[C@@H](C)C(=O)OC(C)C)CC3)c(C)c1 | -[8.59 µM] | ?
CN1C(=O)[C@]23CC4=CC=C[C@H](O)[C@H]4N2C(=O)[C@@]1(CO)SS3 | 2.5µM | 1.4µM
COc1cc(C(C)=O)ccc1OCCCN1CCC(c2noc3cc(F)ccc23)CC1 | - | 6.3µM
C/C=C(/C)C(=O)O[C@H]1C(C)=C2[C@H]([C@@H]1OC(=O)CCCCCCC)[C@@](C)(OC(C)=O)C[C@H](OC(=O)CCC)[C@@]1(O)[C@H]2OC(=O)[C@@]1(C)O | 44.7µM | 22.4µM
COC[C@H](c1ccc(C(F)(F)F)cc1)N1CCN(C2(C)CCN(C(=O)c3c(C)ncnc3C)CC2)C[C@H]1C | - | -
C=C1C(=O)O[C@@H]2[C@H]3O[C@]3(C)CC/C=C(\C)CC[C@@H]12 | 4.5µM | 4µM
